Here are results for five compounds from PubChem BioAssay.

Inconclusive results are not listed. Calls of active or inactive are those of the source.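 Rule for the calls, unless noted: active = growth inhibition above 25% in both replicates, a cutoff set 3 SD above the mean; inconclusive = above 25% in only one replicate; inactive = the rest.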

A word on the viability: it is a read-out of living cells in per cent, often relative to untreated cells. What is called inhibition is the relative decrease from the control value, in per cent.

Assay [1] in a line: reducers of endogenous Her2 protein level, primary screen, SKBR3 breast tumor cells, AlphaScreen, ATP viability (AID 461;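 active = Her2 level under about 52% in both replicate screens, with viability over 70% of control, limit read from the data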;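 for Her2 level: lower value means less Her2 protein in the cells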;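 for viability: percent of carrier control wells set as 100% viability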). Conditions: 18-24 h, measured here: SKBR3 viability, ATP luminescence, at 10 µM.
The target of assay [2] is Receptor tyrosine-protein kinase erbB-2 (Homo sapiens) (UniProt P04626). The description is as above. Particulars: 18-24 h, at 10 µM, stronger effect = lower value.
The nature of assay [3]: SK-BR-3 cell growth inhibitors, pilot screen, 24 h, human (AID 572;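 active = viability at or below 10% of carrier control in both of two separate runs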;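 note: compound exposure lasted between 18 and 24 h rather than exactly 24 h; 100% = carrier-treated control wells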). Particulars: SK-BR-3 viability, CellTiter-Glo luminescence, at 10 µM, stronger effect = lower value. A general note: In ATP-based viability assays light output follows the ATP content of the culture.
Assay [4] in a line: HUVEC growth inhibition – cell-based, human, primary screen (AID 575;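 active = viability at or below 30% in both replicate assays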;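 note: 100% = median of untreated cell wells with 0.1% DMSO on each plate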). Particulars: HUVEC proliferation, CellTiter-Glo luminescence, 72 h; at 10 µM; stronger effect = lower value.
Assay [5] is described as follows: growth inhibitors of H69AR lung tumor, primary screen, human, duplicate replicates (AID 580;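 active = viability at or under a set limit in both replicates, limit being median viability minus 3 SD, cut at about 48% in these data, passing the limit was not always enough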;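 note: 100% = mean luminescence of untreated wells and 0% = no signal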). Particulars: H69AR lung tumor cells viability, ATP luminescence, 72 h; at 10 µM; stronger effect = lower value.
Assay [6] in a line: reversal of MRP1-mediated doxorubicin resistance, pilot screen, H69AR cells, doxorubicin co-treatment (AID 601;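 active = viability loss from added drug above about 55%, and viability with drug at most 40%, in both replicates, limit read from the data, passing the limit was not always enough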). Conditions: CellTiter-Glo, 72 h, at 10 µM; for differential viability (reversal): stronger effect = higher value.
Assay [7] in a line: 384-well plate pilot, post-Golgi transport modulator project, inhibition of yeast transport mutant growth (AID 636; in the data active = inhibition above about 31%). Particulars: absorbance 615 nm, about 18 h, stronger effect = higher value.
Assay [8] is described as follows: growth suppression of yeast trafficking mutant, preliminary HTS, modulators of trafficking downstream of Golgi apparatus project, 1536-format plate, OD 615 nm (AID 637; in the data active = inhibition above about 30%). Particulars: yeast transport mutant growth, absorbance 615 nm, 18 h; stronger effect = higher value.
The nature of assay [9]: OD615 S. cerevisiae growth inhibition, permissive medium, pilot counter-assay, permissive growth control for S. cerevisiae lifespan shortening project (AID 705). Particulars: OD615, 24 h, at 10 µM, stronger effect = higher value.
The nature of assay [10]: Restrictive medium S. cerevisiae growth inhibition, OD615, pilot screen of yeast lifespan reduction project, restrictive growth control (AID 706;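 active = growth inhibition above a set limit, 3 SD over mean compound inhibition, in both replicates, cut at about 43% in these data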;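 note: modified DeaD lifespan yeast strain shifted to restrictive glucose medium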). Particulars: OD615, 48 h, at 10 µM, stronger effect = higher value.
Assay [11] can be described thus: viability gain of MRP-1-high H69AR cells under doxorubicin, pilot screen, MRP-1 activator project, CellTiter-Glo, duplicate (AID 807;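 active = viability increase at or above a cutoff of the median across tested compounds plus 3 SD, cut at about 8.5% in these data, passing the limit was not always enough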;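 note: compound pretreatment 18-22 h then 72 h combined with doxorubicin; 0% = doxorubicin alone and 100% = vehicle without doxorubicin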). Conditions: H69AR viability with doxorubicin, CellTiter-Glo luminescence; at 10 µM; stronger effect = higher value.
A short description of assay [12]: growth suppression of beta-catenin knockout HCT116, pilot screen, human colon tumor cells (AID 823;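 active = cell viability at or below a set limit in both duplicate runs, the limit being the all-compound median minus 4 SD, cut at about 23% in these data, passing the limit was not always enough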;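 note: 0% = wells killed by 20 µM Hyamine and 100% = untreated DMSO cell wells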). Particulars: CellTiter-Glo, 60 h, at 10 µM, stronger effect = lower value.
A short description of assay [13]: growth suppression of PTEN-deleted HCT116, pilot screen, cell-based, HCT116 clonal line, CellTiter-Glo (AID 824;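 active = viability at or below 27.92% in each of two runs, the all-compound median minus 4 SD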;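 note: 0% = 20 µM Hyamine control and 100% = vehicle cell control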). Particulars: 60 h, at 10 µM, stronger effect = lower value.
Assay [14] in a line: inhibitors of the yeast RAM network, pilot screen, dse1pr::URA3 reporter, 5-FOA selection (AID 869;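 active = inhibition over a set limit, the all-compound mean plus 3 SD, in both replicate runs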;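 note: 0% = DMSO wells with no growth and 100% = 10 µM 1-NA-PP1 with full growth; RAM network block rescues cells from 5-FOA so hits raise OD615 growth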). Conditions: S. cerevisiae dse1pr::URA3 5-FOA growth, OD615, 2 d; at 10 µM; stronger effect = higher value; strain carries analog-sensitive mutant Cbk1 kinase.
The nature of assay [15]: RAM signaling pathway blockade in yeast – S. cerevisiae, Pdr1DBD-CYC8 efflux-inhibited sensitized strain, primary screen (AID 1298;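 active = RAM network inhibition above 8.4% in each of two replicates, 3 SD over the compound average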;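 note: 0% = DMSO untreated cells without growth and 100% = 10 µM 1-NA-PP1 full growth; higher means more yeast growth rescued from 5-FOA killing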). Particulars: S. cerevisiae cbk1-as DSE1-URA3 strain, 5-FOA growth OD615, 2 d; at 50 µM; stronger effect = higher value.
Where [16] appears, read: H69AR cells + 2 uM doxorubicin, measured here: viability with 2 uM doxorubicin, stronger effect = lower value.
Setting [17] is: H69AR cells, compound alone cytotoxicity.

Chain of Receptor tyrosine-protein kinase erbB-2 (Homo sapiens) (P04626 whole entry, looked up): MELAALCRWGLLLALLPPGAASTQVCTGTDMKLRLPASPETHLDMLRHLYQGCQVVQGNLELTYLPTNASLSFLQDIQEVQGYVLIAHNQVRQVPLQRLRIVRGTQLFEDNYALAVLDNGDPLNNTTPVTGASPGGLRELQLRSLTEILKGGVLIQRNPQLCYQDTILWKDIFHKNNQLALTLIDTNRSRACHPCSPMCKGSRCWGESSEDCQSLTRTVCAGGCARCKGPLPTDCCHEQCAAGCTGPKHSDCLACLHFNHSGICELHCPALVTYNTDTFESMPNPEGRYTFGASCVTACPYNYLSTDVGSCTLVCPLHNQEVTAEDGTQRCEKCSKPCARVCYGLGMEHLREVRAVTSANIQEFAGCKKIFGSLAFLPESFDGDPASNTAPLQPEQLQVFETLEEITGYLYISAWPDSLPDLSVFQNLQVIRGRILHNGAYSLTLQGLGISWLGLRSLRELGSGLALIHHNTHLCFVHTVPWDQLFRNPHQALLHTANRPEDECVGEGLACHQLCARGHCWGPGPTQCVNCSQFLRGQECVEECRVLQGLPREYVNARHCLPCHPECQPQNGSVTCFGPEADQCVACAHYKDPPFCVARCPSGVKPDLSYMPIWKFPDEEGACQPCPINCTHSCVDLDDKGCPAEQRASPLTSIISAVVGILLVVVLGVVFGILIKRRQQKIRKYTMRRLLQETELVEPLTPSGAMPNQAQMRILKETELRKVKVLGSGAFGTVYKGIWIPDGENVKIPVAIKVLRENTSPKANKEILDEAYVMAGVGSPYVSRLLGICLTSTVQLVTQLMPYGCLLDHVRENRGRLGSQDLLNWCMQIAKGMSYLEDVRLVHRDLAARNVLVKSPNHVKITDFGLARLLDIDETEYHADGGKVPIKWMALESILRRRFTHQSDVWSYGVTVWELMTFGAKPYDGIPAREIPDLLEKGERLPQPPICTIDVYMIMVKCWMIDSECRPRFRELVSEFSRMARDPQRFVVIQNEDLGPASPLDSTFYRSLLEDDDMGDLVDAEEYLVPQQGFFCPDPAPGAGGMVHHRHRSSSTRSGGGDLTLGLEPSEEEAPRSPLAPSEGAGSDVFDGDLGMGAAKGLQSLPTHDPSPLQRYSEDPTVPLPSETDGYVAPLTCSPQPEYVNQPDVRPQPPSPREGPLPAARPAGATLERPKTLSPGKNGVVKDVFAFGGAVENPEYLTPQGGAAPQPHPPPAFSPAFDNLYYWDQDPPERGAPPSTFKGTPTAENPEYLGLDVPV

With `Cc1ccc(C)c2[nH]c(=O)c(CCNC(=O)CC(C)(C)C)cc12`, the viability is 88% in assay [1]; 88% (inactive) in [3]; 103% (inactive) in assay [4]; 90.9% (inactive) in [5]; 69.7% in [6] (setting [16]); 90.9% in assay [6] (setting [17]). For the same compound, the viability in [12] was 104% (inactive); in assay [13], 92.6% (inactive). Moreover, the Her2 level in assay [2] is 105% (inactive). The differential viability (reversal) in assay [6] (H69AR cells + 2 uM doxorubicin) is 21.2% (inactive). Besides, the inhibition in assay [7] was -4.27% (inactive); in assay [8], -4.5% (inactive); in assay [14] it was 1.04% (inactive). Besides, the figures for the growth inhibition in [9] and in [10] were -4.09% (inactive) and -11.6% (inactive), respectively. Further, in [11], the viability increase is 1.59% (inactive). In assay [15], the RAM network inhibition was 4.85% (inactive).

Consider `COCCCNC(=O)CC1Oc2ccccc2NC1=O` (stereo not given), for which the viability in assay [1] is 86.5%; in [3] it was 86.5% (inactive); in [4], 111% (inactive); in assay [5], 83.3% (inactive); in assay [6] (setting [16]), 88.7%; in assay [6] (setting [17]) it was 83.3%. Besides, the viability in assay [12] is 97.6% (inactive); in [13], 102% (inactive). Further, the Her2 level in [2] is 100% (inactive). Also, in assay [6] (H69AR cells + 2 uM doxorubicin), the differential viability (reversal) is -5.41% (inactive). In addition, the inhibition in assay [7] was -5.73% (inactive); in assay [8] it was -2.83% (inactive); in assay [14], 1.65% (inactive). In addition, the growth inhibition was -2.61% (inactive) in [9] and -1.36% (inactive) in assay [10]. For the same compound, the viability increase in assay [11] was 0.06% (inactive). In assay [15], the RAM network inhibition was 2.25% (inactive).

For the compound `COC(=O)CSC1=C(C#N)C(c2ccc(F)cc2)CC(=O)N1` (stereo not given), the viability in [1] is 109%; in assay [3], 109% (inactive); in assay [4], 101% (inactive); in assay [5], 80.8% (inactive); in assay [6] (setting [16]), 80.6%; in [6] (setting [17]), 80.8%. Moreover, the viability in assay [12] is 100% (inactive); in assay [13] it was 95.9% (inactive). For the same compound, the Her2 level in assay [2] is 105% (inactive). In assay [6] (H69AR cells + 2 uM doxorubicin), the differential viability (reversal) was 0.195% (inactive). In addition, the inhibition in assay [7] is -4.93% (inactive); in assay [8], -4.75% (inactive); in [14] it was 0.905% (inactive). Further, the growth inhibition in assay [9] was 9% (inactive); in assay [10] it was -15.4% (inactive). Besides, the viability increase in [11] was -0.35% (inactive). Besides, in assay [15], the RAM network inhibition was -1.71% (inactive).

Take `O=C(Nc1ccncc1)C1CCCN(S(=O)(=O)c2cccc3cccnc23)C1` (stereo not given): the viability in assay [1] was 84.5%; in assay [3], 84.5% (inactive); in [4], 63% (inactive); in [5], 17.4% (active); in assay [6] (setting [16]), 76.2%; in [6] (setting [17]) it was 17.4%. The results for the viability in assay [12] and in assay [13] were 19.9% (active) and 23.8% (active), respectively. The Her2 level in [2] is 104% (inactive). For the same compound, in [6] (H69AR cells + 2 uM doxorubicin), the differential viability (reversal) was -58.8% (inactive). The inhibition is -7.07% (inactive) in assay [7], 3.33% (inactive) in [8] and 1.59% (inactive) in [14]. The figures for the growth inhibition in [9] and in assay [10] were -10.3% (inactive) and -4.11% (inactive), respectively. In addition, the viability increase in [11] is -6.31% (inactive). For the same compound, the RAM network inhibition in [15] was 2.56% (inactive).

Regarding `CCc1ccccc1NC(=O)c1cnc2n(c1=O)CCS2`, the viability in [1] was 90.5%; in assay [3], 90.5% (inactive); in [4], 95% (inactive); in assay [5], 91.6% (inactive); in assay [6] (setting [16]), 88.1%; in assay [6] (setting [17]) it was 91.6%. Also, the viability in assay [12] was 90.9% (inactive); in assay [13], 97% (inactive). In addition, the Her2 level in assay [2] is 90% (inactive). The differential viability (reversal) in assay [6] (H69AR cells + 2 uM doxorubicin) is 3.48% (inactive). Also, the inhibition in [7] is -1.33% (inactive); in assay [8], -4.26% (inactive); in assay [14] it was 1.32% (inactive). The growth inhibition is -7.06% (inactive) in [9] and 1.6% (inactive) in assay [10]. The viability increase in [11] is 3.48% (inactive). Moreover, the RAM network inhibition in [15] was 5.66% (inactive).
